CBFb RUNX1 block = qHTS Assay for Compounds Blocking the Interaction Between CBF-beta and RUNX1 for the Treatment of Acute Myeloid Leukemia | Potency, µM (titrated, usually from 59.8 µM), for the others: at the highest dose activity, negative = inhibition, hits mostly inhibitors | Runt-related transcription factor 1 (Homo sapiens) + Core-binding factor subunit beta … | 230,000 tested, under 10 active | AlphaScreen CBFb-His/RUNX1-biotin binding, biochemical; also: % of control where 0% means no effect
Target sequence (Q01196 whole entry, looked up): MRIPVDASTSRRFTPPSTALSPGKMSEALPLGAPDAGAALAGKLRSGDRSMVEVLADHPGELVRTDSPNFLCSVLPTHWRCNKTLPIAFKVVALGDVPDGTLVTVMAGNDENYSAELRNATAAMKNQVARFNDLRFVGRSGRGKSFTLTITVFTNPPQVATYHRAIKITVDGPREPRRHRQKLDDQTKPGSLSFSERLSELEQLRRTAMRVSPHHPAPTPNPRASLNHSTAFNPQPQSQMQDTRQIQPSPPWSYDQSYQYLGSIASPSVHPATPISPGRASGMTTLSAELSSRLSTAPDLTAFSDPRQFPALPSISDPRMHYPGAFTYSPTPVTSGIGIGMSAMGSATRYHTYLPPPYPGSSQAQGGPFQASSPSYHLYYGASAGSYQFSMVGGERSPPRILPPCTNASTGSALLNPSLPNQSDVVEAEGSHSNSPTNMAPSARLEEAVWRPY
Target sequence (Q13951 whole entry, looked up): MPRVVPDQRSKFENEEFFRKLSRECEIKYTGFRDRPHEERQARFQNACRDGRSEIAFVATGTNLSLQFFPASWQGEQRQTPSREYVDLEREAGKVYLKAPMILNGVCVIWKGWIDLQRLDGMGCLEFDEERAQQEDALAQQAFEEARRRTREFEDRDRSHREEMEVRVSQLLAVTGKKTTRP
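Room-temperature protein-protein interaction test with 30 nM each of His-tagged CBF-beta and biotinylated RUNX1, 15 min with compound, then 90 min with nickel plus streptavidin beads. Signal read in AlphaScreen mode.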
HTT cytoprotect = qHTS Multiplex Assay to Identify Dual Action Probes in a Cell Model of Huntington: Cytoprotection (ATP); 230,000 tested, 0.14% active; PC12 HTT-Q103 induced, cytoprotection, ATP luminescence, 40 h; Potency, µM (doses to about 56.4 µM), without a hit: cytoprotection (ATP increase), most hits filed as activators; also: potency is read from the fitted curve at half-maximal effect; % of control where 0% means no effect; nearly all actives have a fitted effect of over 45% in size
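Readout: ATPlite luminescence (ATP level). Model: stable PC12, inducible Htt exon1 Q103-GFP. Inducer: tebufenozide, 100 nM final. Compounds: dose series. No G418 in medium.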
KDM4E inh = qHTS Assay for Inhibitors of Human Jumonji Domain Containing 2E (JMJD2E); JMJD2E catalytic domain, FDH-coupled NADH fluorescence (FDH is formaldehyde dehydrogenase); Potency, µM (titrated, usually from 57.1 µM), for the others: top-dose activity change, negative = inhibition, hits mostly inhibitors; 230,000 tested, 1.6% active; active = well fitted inhibition curve with a large enough effect, not every such curve was filed as active; inconclusive = small, poorly fitted or top-dose-only effect, or another doubt; inactive = no such curve, though single readings can be large or run the other way;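 also: potency is read from the fitted curve at half-maximal effect; 0% = wells with enzyme and -100% = buffer wells without enzyme; nearly all actives have a fitted effect of over 50% in size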
ALDH1A1 inh = qHTS Assay for Inhibitors of Aldehyde Dehydrogenase 1 (ALDH1A1). Potency, µM (top dose mostly 75.3 µM), for inactives: at the highest dose activity, negative = inhibition, most hits filed as inhibitors. Aldehyde dehydrogenase 1A1 (Homo sapiens), P00352. 220,000 tested, 7.3% active. Purified ALDH1A1, NADH fluorescence, propionaldehyde substrate; active = well fitted inhibition curve with a large enough effect, not every such curve was filed as active; inconclusive = small, poorly fitted or top-dose-only effect, or another doubt; inactive = no such curve, though single readings can be large or run the other way;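 also: potency is read from the fitted curve at half-maximal effect; plate controls were no enzyme wells and a reference inhibitor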
HttQ103 aggreg = qHTS Multiplex Assay to Identify Dual Action Probes in a Cell Model of Huntington: Aggregate Formation (GFP); PC12 HttQ103-GFP aggregates, Acumen cytometry, 40 h; 220,000 tested, 1.1% active; Potency, µM (top dose mostly 46.1 µM), for inactives: top-dose activity change, negative = inhibition, hits mostly inhibitors; also: potency is read from the fitted curve at half-maximal effect; % is scaled to controls: 0 for no effect and ±100 for the full control effect; nearly all actives have a fitted effect of over 60% in size
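PC12/HTTQ103-GFP, ecdysone-inducible; teb 100 nM; cpd qHTS titration; GFP aggregates read on laser cytometer, Ex 488/Em 500-530 nm.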
HPGD inh = qHTS Assay for Inhibitors of HPGD (15-Hydroxyprostaglandin Dehydrogenase); 15-hydroxyprostaglandin dehydrogenase [NAD(+)] (Homo sapiens), P15428; purified HPGD, NADH fluorescence kinetic, PGE2 substrate; Potency, µM, for the others: top-dose activity change, negative = inhibition, hits mostly inhibitors; 150,000 tested, 4.3% active; active = well fitted inhibition curve with a large enough effect, not every such curve was filed as active; inconclusive = small, poorly fitted or top-dose-only effect, or another doubt; inactive = no such curve, though single readings can be large or run the other way; also: potency is read from the fitted curve at half-maximal effect; % is scaled to controls: 0 for no effect and ±100 for the full control effect
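20 nM HPGD preincubated 15 min at room temperature with compound in 50 mM Tris-HCl pH 8, 0.01% Tween 20. Started with 1 mM NAD+ and 30 uM prostaglandin E2; NADH fluorescence (360/450 nm) read 5 times over 30-s intervals, last minus first.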
Numbers without * were called inactive; ? = inconclusive; nt = not tested or not shown; [ ] = another dose, or the depositor's remark. Most compounds without a hit are left out; they make up all but 9.8% or so of the library. Unless noted, calls follow the shape of the dose curve; as a rule, active = well fitted curve in the direction sought with a large enough effect; inconclusive = small, poorly fitted or top-dose-only effect, or another doubt; inactive = no such curve, though single readings can be large; an effect the other way counts as inactive or inconclusive.

SMILES	CBFb RUNX1 block	HTT cytoprotect	KDM4E inh	ALDH1A1 inh	HttQ103 aggreg	HPGD inh
Cc1cc(C(=O)OCC(=O)c2cccc([N+](=O)[O-])c2)c2cccc(C)c2n1	-20.6%	-0.5%	-17.2%	22.4µM*	7.1%	-21.0%
O=C(NNC(=O)c1ccccc1Br)c1ccc(Cl)cc1	-3.1%	-21.8%	-6.9%	1.5%	5.4%	-13.7%
COc1ccc(-n2c(C)cc(/C=N/Nc3nnc(C)n3N)c2C)cc1	-6.1%	4.5%[10 µM]	?	12.6µM*	-13.4%	-18.9%
Cc1ccc(NC(=O)c2sc3nc(CCl)[nH]c(=O)c3c2C)c(C)c1	-2.3%	nt	?	?	18.7%	nt
Cc1onc(-c2ccccc2)c1C(=O)NNC(=S)NC(=O)c1ccc2c(c1)OCO2	-12.2%	-15.0%[10 µM]	?	nt	-23.8%[9.22 µM]	nt
CC(Sc1nnnn1-c1ccc(O)cc1)c1nc2ccccc2c(=O)[nH]1 (centres undefined)	4.5%	19.4%[10 µM]	0.0%	nt	-8.3%[9.22 µM]	nt
CCCOc1ccc(C(=O)N2CCCc3ccccc32)cc1	8.4%	-2.3%[0.074 µM]	5.4%	6.31µM*	-5.5%	15.8µM*
CN(C)c1ccc(NS(=O)(=O)c2ccc(-c3csnn3)cc2)cc1	1.3%	-32.0%[10 µM]	-9.5%	8.91µM*	2.8%[9.22 µM]	nt
Cc1nnc(SC(C)C(=O)Nc2nccs2)s1 (centres undefined)	-3.0%	-27.0%	-6.7%	-2.8%	-3.6%	nt
CCCC(C)C(=O)Nc1ccc(S(N)(=O)=O)cc1 (centres undefined)	8.9%	-25.2%	4.6%	-1.5%	27.3%	nt
CCc1ccc(/C=C2/C(=O)N(c3ccccc3)C(=S)N2CC(=O)OC)s1	-2.3%	29.4%[10 µM]	-1.4%	8.91µM*	-10.5%	-16.6%
Cn1c(COc2ccccc2)nnc1SCCSc1nnc(COc2ccccc2)n1C	0.2%	-8.1%	-0.3%	8.6%	-11.2%	-12.6%
COC(=O)CCC(C)C1CCC2C3C(C[C@H](O)C12C)C1(C)CC[C@@H](O)CC1C[C@H]3O (some centres undefined)	5.0%[21.7 µM]	7.7%[1.9 µM]	-0.9%	12.7%	nt	-5.2%
Cc1cc([N+](=O)[O-])nn1CC(=O)Nc1cccc2nonc12	8.8%	nt	-26.5%	?	24.6%	nt
COc1ccc(C(=O)N/N=C2/SCC(=O)N2Cc2ccc3c(c2)OCO3)cc1OC	0.0%	4.2%	0.7%	20µM*	8.0%	-11.8%
CCN(CC(=O)NCCc1ccc(F)cc1)Cc1nc2ccccc2c(=O)[nH]1	29.0%	18.2%[10 µM]	-6.1%	nt	1.1%[9.22 µM]	nt
O=C(CSc1nc2ccccc2o1)NCc1n[nH]c(=O)c2ccccc12	3.6%	-17.7%[10 µM]	3.9%	10.5%	-5.9%	-15.3%
Cc1nnc(SCc2ccccc2)[nH]c1=O	0.7%	15.0%[10 µM]	6.0%	7.08µM*	10.6%[9.22 µM]	nt
c1csc(-c2nnsc2-c2nc3ccccc3[nH]2)c1	-4.6%	-22.6%	-28.0%	10µM*	-21.5%	?
Cc1cc(NC(=O)CSc2nc3c(cc2C#N)CCCC3)no1	13.3%	nt	32.2%	?	1.3%	?
O=C1C2=C(S[C@@H]3O[C@H](CO)[C@@H](O)[C@H](O)[C@H]3O2)C(=O)c2ccccc21	11.4%	-14.8%	3.7%	1.41µM*	nt	?
CC(OC(=O)c1ccc(Cl)c(S(=O)(=O)N2CCc3ccccc32)c1)C(=O)Nc1ncc(Cl)cc1Cl (centres undefined)	6.2%	-2.2%[1.9 µM]	3.9%	25.1µM*	3.1%	-14.8%
Cc1ccc2c(c1)-c1c(ssc1=S)C(C)(C)N2C(=O)c1ccco1	-28.5%	14.4%[10 µM]	2.0%	10µM*	-22.1%	8.91µM*
COc1ccc(S(=O)(=O)NCC2CCCN(C(=O)c3ccco3)C2)cc1 (centres undefined)	-9.5%	6.1%[10 µM]	-0.7%	3.98µM*	12.2%[9.22 µM]	nt
CC(=O)Nc1ccc(NC(=O)CN(c2cc(Cl)ccc2Cl)S(C)(=O)=O)cc1	-1.2%	-6.9%	12.9%	5.0%	31.6µM*	nt
SMILES	CBFb RUNX1 block	HTT cytoprotect	KDM4E inh	ALDH1A1 inh	HttQ103 aggreg	HPGD inh
O=C(Nc1ccc(Cl)cc1)N1CCCN(Cc2ccc(F)cc2)C1	5.2%	-52.7%	54.5%	3.7%	-15.9%	25.1µM*
CCN(CC)C(=O)c1cc(-c2ccccc2OC)on1	6.7%	-0.4%	-22.4%	14.1µM*	-16.2%	?
COC(=O)c1ccccc1NC(=O)CN1CCC(NC(=O)c2ccccc2C)CC1	-5.7%	-12.6%[10 µM]	-0.8%	20µM*	25.1%	-4.2%
Nc1ccn([C@@H]2O[C@H](COC(=O)C34CC5CC(CC(C5)C3)C4)[C@@H](O)[C@@H]2O)c(=O)n1	nt	-46.2%[10 µM]	nt	-9.2%[13.5 µM]	nt	-14.2%
COc1ccccc1/C=N/n1cnnc1	6.2%	-13.2%	?	?	15.0%	?
O=c1c2nnn(Cc3ccc(Cl)cc3)c2ncn1Cc1ccc(F)cc1	13.4%	13.3%[10 µM]	-7.8%	-2.5%	-6.7%	28.2µM*
COc1ccccc1C(=O)NNC(=O)c1nn(Cc2ccccc2)c(=O)c2ccccc12	10.3%	-78.7%	2.1%	-10.4%	?	nt
COc1ccc(-c2nc(S(=O)(=O)c3ccc(C)cc3)c(N3CCCC3)o2)cc1	6.6%	15.0%[10 µM]	0.3%	?	-15.2%	-2.1%
CCN(CC)c1ccc(/C=N/Nc2nc3ccccc3[nH]2)c(O)c1	?	-61.5%[10 µM]	15.8µM*	-79.5%	?	?
COc1cccc(-c2nc(NC(C)(C)C)c3ccccc3n2)c1O	0.2%	-31.1%	-15.9%	?	35.5µM*	nt
COc1ccc(-n2c(=O)c3ccccc3n(CC(=O)NC3CCCC3)c2=O)cc1	17.1%	0.7%	1.8%	-7.0%	12.0%	-10.3%
COc1ccc(OCCSc2nnc(CC(=O)Nc3cccc(Cl)c3Cl)n2C)cc1	-0.2%	4.8%	-2.9%	?	4.0%	-14.8%
O=C(NCc1cccnc1)c1ccc(CS(=O)(=O)c2ccc(Cl)cc2)o1	-8.7%	10.4%	-3.0%	-4.4%	-32.0%	-11.4%
Cc1ccc2c(c1)sc[n+]2Cc1ccccc1	?	24.3%	?	?	0.7%	20µM*
CC(=O)c1c(C(C)=O)c(C)n(-c2ccc(C(=O)O)cc2)c1C	4.6%	-26.6%[10 µM]	-6.6%	18.8%	1.9%	-30.0%
O=C(CSc1c2c(nc3ccc(Cl)cc13)CCCC2)NCCCN1CCOCC1	-3.1%	nt	-1.1%	-11.1%	?	nt
COC(=O)c1sc(NC(C)=O)c(C(=O)OC)c1C	6.5%	-7.3%	-6.5%	?	-3.2%	31.6µM*
Cc1cnc(CNc2ncnc3ccc(-c4ccccc4Cl)cc23)cn1	nt	-31.1%	nt	0.8%	nt	nt

Source: PubChem (National Center for Advancing Translational Sciences (NCATS))
